Compound activity (PubChem BioAssay)
This is a sample that favours compounds with a hit; in the whole collection about 0.83% have one here.
NCOA1 inh = SRC1 coactivator transcriptional activity inhibitors, primary screen, cell-based, luminescence. actives 0.12% (n = 360,000). HEK293 GAL4-SRC1 luciferase reporter. Nuclear receptor coactivator 1 (Homo sapiens), Q15788. inhibition, % at 3.6 µM;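 active = inhibition above the campaign mean plus 3 SD, with each screening campaign given its own cutoff, cut at about 60% in these data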
SRC3 inh = SRC3 coactivator transcriptional activity inhibitors, primary screen, cell-based, luminescence | Nuclear receptor coactivator 3 (Homo sapiens), Q9Y6Q9 | HEK293 GAL4-SRC3 luciferase reporter | inhibition, % at 3.6 µM | actives 0.17% (n = 360,000) | AID 588352, 2011;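 active = inhibition above a per-campaign cutoff, the mean of all compounds plus 3 SD, cut at about 60% in these data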;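 note: higher means less SRC3-driven luciferase light from the GAL4 reporter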
LRH-1 inv ag = LRH-1 (NR5A2) inverse agonists, primary screen, cell-based, luminescence, HEK293T, StAR-luciferase reporter; LRH-1 transfected, 24 h; AID 602396, 2012; Nuclear receptor subfamily 5 group A member 2 (Homo sapiens), O00482; actives 0.13% (n = 360,000); inhibition, % at 3.6 µM;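 active = inhibition above the mean inhibition of all tested compounds plus 3 SD, cut at about 73% in these data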
NR2F2 inh = NR2F2 transcriptional activity inhibitors, primary screen, cell-based, luciferase reporter, HEK293T, luminescence | COUP transcription factor 2 (Homo sapiens), P24468 | HEK293T NGFI-A luciferase reporter | inhibition, % at 8.6 µM | actives 0.7% (n = 370,000) | AID 686940, 2013;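 active = inhibition above a per-plate cutoff, mean inhibition of test wells between control levels plus 3 SD, cut at about 38% in these data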;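 note: cells cotransfected with COUP-TFII expression vector driving the NGFI-A reporter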
Target sequence (P24468 whole entry, looked up): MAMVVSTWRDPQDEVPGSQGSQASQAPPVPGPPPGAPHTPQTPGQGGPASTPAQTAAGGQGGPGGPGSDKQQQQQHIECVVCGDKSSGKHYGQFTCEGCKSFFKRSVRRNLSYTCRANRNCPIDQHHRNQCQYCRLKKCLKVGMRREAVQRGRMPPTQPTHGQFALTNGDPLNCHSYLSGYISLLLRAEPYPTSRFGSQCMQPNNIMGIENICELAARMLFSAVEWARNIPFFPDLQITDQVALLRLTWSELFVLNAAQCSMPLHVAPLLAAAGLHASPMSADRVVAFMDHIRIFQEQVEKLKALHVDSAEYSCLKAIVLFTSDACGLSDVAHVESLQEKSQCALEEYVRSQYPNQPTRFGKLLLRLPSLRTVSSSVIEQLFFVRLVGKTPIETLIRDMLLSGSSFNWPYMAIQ
SRC2 inh = inhibition of GAL4-SRC2 driven luciferase reporter, primary screen, SRC2 inhibitor project, cell-based, luminescence; HEK293 GAL4-SRC2 luciferase reporter; actives 0.17% (n = 370,000); inhibition, % at 9 µM; Nuclear receptor coactivator 2 (Homo sapiens), Q15596;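 active = inhibition above the mean inhibition of all tested compounds plus 3 SD, set per campaign, cut at about 52% in these data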
VP16 Luc counter = Gal4-VP16 luciferase reporter inhibitors, counter-screen for COUP-TFII antagonist project, cell-based, luminescence, HEK293; shares compounds with NR2F2 inh; inhibition, % at 8.5 µM; actives 25% (n = 2,500); in the data active = inhibition above about 13%
NR2F2 inh conf = NR2F2 transcriptional activity inhibitors, confirmation, cell-based, luciferase reporter, HEK293, triplicate; shares compounds with NR2F2 inh; HEK293 NGFI-A luciferase reporter, luminescence; inhibition, % at 8.5 µM; actives 45% (n = 2,500);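 active = mean inhibition over three repeats above a set limit taken from the earlier primary screen, cut at about 38% in these data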
Numbers stand for hits; 0 = inactive; - = not tested or not shown.

SMILES | NCOA1 inh | SRC3 inh | LRH-1 inv ag | NR2F2 inh | SRC2 inh | VP16 Luc counter | NR2F2 inh conf
Nc1ccc2nc(SCC(=O)N3CCN(c4ccccc4)CC3)sc2c1 | 0 | 0 | 0 | 55 | 0 | 0 | 0
CCOc1ccc(S(=O)(=O)NCc2ccncc2)cc1 | 0 | 0 | 0 | 70 | 0 | 0 | 63
CN(Cc1ccccc1)C1=CC(=[N+]2CCCC2)CC(C)(C)C1 | 0 | 62.6 | 0 | 72.5 | 0 | 15.3 | 64.3
CCOC(=O)N1CCN(C(=O)c2cc(COc3ccc4ncccc4c3)on2)CC1 | 0 | 0 | 0 | 58 | 0 | 0 | 46
O=C(NCc1cccc(Cl)c1)c1cccc(OC2CCN(C(=O)C3CC3)CC2)c1 | 0 | 0 | 0 | 56 | 0 | 0 | 0
CC(C)(C)c1ccc(C(=O)O/N=C(\N)c2ccccc2)cc1 | 82 | 82 | 0 | 86 | 80 | 66 | 91
CN=c1scc(-c2cccs2)n1/N=C/c1ccc(O)c(O)c1O | 0 | 0 | 0 | 0 | 0 | - | -
N#Cc1nc(N2CCCC2)nc(N2CCCC2)n1 | 0 | 0 | 0 | 47 | 0 | 0 | 0
O=C(NCc1cccnc1)/C(=C\c1ccc(-c2cccc(Cl)c2)o1)S(=O)(=O)c1ccccc1 | 0 | 82 | 0 | 42 | 63 | 21 | 0
CCc1nc2ccccc2c(C(=O)OCC(=O)Nc2cccc(S(=O)(=O)N3CCOCC3)c2)c1C | 0 | 0 | 0 | 64.8 | 0 | 0 | 0
O=C(O)c1cccc(CSc2nnc(COc3ccccc3)o2)c1 | 0 | 0 | 0 | 41.0 | 0 | 34.6 | 0
COC(=O)C1=C(C(=O)OC)[C@@]2([C@@H](Cc3ccc(C)cc3)Nc3ccccc3)C=C[C@@H]1O2 | - | - | - | 81 | - | 31 | 0
Cn1nc(C(C)(C)C)cc1C(=O)N1CCCCC1c1cc(C(=O)Nc2ccc(F)c(Cl)c2)no1 (stereo unspecified) | 0 | 0 | 0 | 41 | 0 | 0 | 0
N/C(=N\OC(=O)c1cccc2ccccc12)c1ccccn1 | 0 | 0 | 0 | 0 | 0 | - | -
O=c1c2ccccc2sc2ccc(C#CC3(O)CCCCC3)cc12 | 93 | 93 | 91 | 96 | 85 | 90 | 105
Cc1ccc(C2(c3ccc(C)cc3)CC2C(=O)Nc2ccc([N+](=O)[O-])cc2O)cc1 (stereo unspecified) | 0 | 0 | 0 | 67.0 | 0 | 0 | 0
C=CCN(CC#Cc1cccnc1)Cc1ccc(OC)cc1OC | - | - | - | 0 | 0 | - | -
COc1ccc(-c2ccc3oc(-c4ccc(OC)cc4)c(-c4ccc(OC)cc4)c3c2)cc1 | 0 | 0 | 0 | 0 | 0 | - | -
CC(C)(C)OC(=O)N1CCC(N[C@@H](Cc2c[nH]c3ccccc23)C(=O)NCC(c2ccccc2)c2ccccc2)(C(=O)NC2CCCCC2)CC1 | - | - | - | 0 | - | - | -
O=C(c1ccc(CSc2nc3ccncc3[nH]2)cc1)N1CCN(c2cccc(Cl)c2)CC1 | 0 | 0 | 0 | 78 | 0 | 0 | 51
CC(=O)N1c2ccc(S(=O)(=O)N3CCC(C(=O)Nc4ccccn4)CC3)cc2CC1C (stereo unspecified) | 0 | 0 | 0 | 0 | 0 | - | -
Nc1c(C(=O)N/N=C/c2ccc(Cl)cc2)cnn1-c1ccccc1 | 0 | 0 | 0 | 0 | 0 | - | -
NS(=O)(=O)c1ccc(CCNc2nn3c(-c4cccc(OC(F)(F)F)c4)cnc3s2)cc1 | 0 | 0 | 0 | 71 | 0 | 14 | 57
COc1ccc(CN2CCN(Cc3ccc4ccccc4c3)CC2)cc1OC | 0 | 0 | 0 | 40.6 | 0 | 0 | 0
COc1cccc2c(NCc3ccccc3)nc(-n3c(N)nc4ccccc43)nc12 | - | - | - | 100 | - | 49 | 0
SMILES | NCOA1 inh | SRC3 inh | LRH-1 inv ag | NR2F2 inh | SRC2 inh | VP16 Luc counter | NR2F2 inh conf
CC(C)CN1C(=O)C[C@@]2(C(=O)N(C)c3ccc(NC(=O)C(F)(F)F)cc32)C1c1ccccc1 (stereo partly specified) | - | - | - | 0 | 0 | - | -
CCn1c(SCC(=O)NN=Cc2cc(OC)ccc2OC)nnc1-c1ccc(OC)cc1 | - | - | - | 0 | 0 | - | -
O=C(CSc1nnc(-c2cccnc2)n1-c1ccccc1)Nc1ccc2c(c1)OCCO2 | - | - | - | 0 | 0 | - | -
CCOc1cc(CNCc2ccncc2)cc(Br)c1OCc1ccc(F)cc1 | 0 | 0 | 0 | 39 | 0 | 0 | 0
CCc1ccc(NC(=O)C2CCN(S(=O)(=O)c3ccc4c(c3)NC(=O)C(C)S4)CC2)cc1 (stereo unspecified) | 0 | 0 | 0 | 58 | 0 | 0 | 40
CC(C)(C)C(=O)NC1CCCCN(Cc2ccc(Cl)cc2)C1=O (stereo unspecified) | - | - | - | 0 | 0 | - | -
O=C(O)c1cccc2c1C(=O)c1ccccc1-2 | 0 | 0 | 0 | 0 | 0 | - | -
CN(CCO)c1cccc2c1S(=O)(=O)N(Cc1cn(Cc3ccc(F)cc3)nn1)Cc1ccccc1O2 | - | - | - | 0 | 0 | - | -
CC(=O)c1ccc(NC(=O)CSc2nnc(Cn3cnc4ccccc43)o2)cc1 | 0 | 0 | 0 | 0 | 0 | - | -
Cc1ccc(/C=C2/CNC/C(=C/c3ccc(C)cc3)C2=O)cc1 | 0 | 0 | 80 | 47 | 0 | 54 | 50
COc1ccc(CCNc2ccc(N3C(=O)CC(C)C3=O)cc2[N+](=O)[O-])cc1OC (stereo unspecified) | 0 | 0 | 0 | 55 | 0 | 0 | 0
O=C(C1CCN(c2nc(-c3ccc(Br)cc3)cs2)CC1)N1CCNCC1 | - | - | - | 0 | - | - | -
CCOc1cc(CNc2ccc3c(c2)OCCO3)cc(Br)c1OC | 0 | 0 | 0 | 51 | 0 | 0 | 38
COc1ccc(C(=O)CN2C(=O)c3ccccc3S2(=O)=O)cc1Br | 0 | 0 | 0 | 0 | 0 | - | -
CCOC(=O)C1=C(C(=O)OCC)C2N(Cc3ccc(C#N)cc3)c3ccccc3[C@@]23C[C@@H](C(=O)OC)N(S(=O)(=O)c2ccc(C#N)cc2)C3=N1 (stereo partly specified) | - | - | - | 0 | 0 | - | -
CC1CN(c2nc3ccccc3nc2SCC(=O)N2CCN(S(=O)(=O)c3ccccc3)CC2)CC(C)O1 (stereo unspecified) | - | - | - | 42.7 | 0 | 0 | 0
CCc1ccc(-c2nc(CN3CCC(C(=O)N4CCN(c5ccccn5)CC4)CC3)c(C)o2)cc1 | 0 | 0 | 0 | 0 | 0 | - | -
CCN(CC)S(=O)(=O)c1cc(NC(=O)c2ccc(-n3cncn3)c([N+](=O)[O-])c2)ccc1C | 0 | 0 | 0 | 54 | 0 | 0 | 0
CCOc1ccc(S(=O)(=O)Nc2cnc3ccccc3c2)cc1 | 0 | 0 | 0 | 43 | 0 | 0 | 0
O=C(CSc1nnc(-c2cccc(Cl)c2)n1Cc1ccco1)c1ccc(F)cc1 | - | - | - | 0 | 0 | - | -
Cc1cc(=O)c2ccccc2n1CC(=O)NCc1ccccc1 | 0 | 0 | 0 | 0 | 0 | - | -
N#Cc1cc2c(nc1SCC(=O)N1CCOCC1)CCCCC2 | 0 | 65 | 0 | 53 | 0 | 55 | 77
CCOC(=O)c1c(C)nn(-c2ccc(NC(=O)/C=C/C(=O)O)cc2)c1C | 0 | 0 | 0 | 65 | 61 | 36 | 0
